# Source: PubChem BioAssay (EPA / NIEHS)
# Where “and” joins values, the source holds several entries; their conditions need not be identical. Equal entries are not always repeated. Inconclusive results are not listed. A structure can be active in one record and inactive in another. Calls of active or inactive are those of the source. Rule for the calls, unless noted: active = hit-call score of the fitted dose curve at least 0.9, where 1 is the maximum; inconclusive = response in the unintended direction; inactive = score below 0.9.
# Key:
# [1] = BSK_3C_VCAM1: BioMAP Diversity Plus: 3C Assay for Vascular cell adhesion molecule 1 (VCAM1) Biomarker Activity (AID 2282999; active = hit-call score of the fitted dose curve at least 0.9, where 1 is the maximum; inactive = score below 0.9); settings: BioMAP 3C HUVEC, VCAM1 ELISA, cytokine-stimulated; actives raise or lower the signal
# Summary of the method: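 Endothelial cells from human umbilical vein are treated with test chemical. At 24 h, VCAM-1 is measured by ELISA, and responses in either direction are fitted relative to DMSO.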
# [2] = BSK_4H_Eotaxin3: BioMAP Diversity Plus: 4H Assay for Eotaxin 3 Biomarker Activity (AID 2283000; active = hit-call score of the fitted dose curve at least 0.9, where 1 is the maximum; inactive = score below 0.9;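 for outcome: CCL26 protein level quantified by ELISA in parallel with SRB cytotoxicity check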); settings: primary human endothelial cells (HUVEC); actives raise or lower the signal
# Summary of the method: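 HUVEC, 24 h post-dose, ELISA for Eotaxin-3/CCL26. Gain or loss of signal fitted bidirectionally vs DMSO baseline.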
# [3] = target: human Peroxisome Proliferator-activated Receptor alpha (PPARa), PPARA (gene 5465) (UniProt Q07869); assay: ATG_PPARa_TRANS: Attagene TRANS-FACTORIAL HepG2 Assay for human Peroxisome Proliferator-activated Receptor alpha (PPARa) (AID 2283001);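 for AC50: potency for gain of reporter signal over DMSO so agonist or activator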
# Summary of the method: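 Reporter transcripts from GAL4-UAS units in transfected HepG2 were quantified 24 h after dosing. Detection used reverse transcription, PCR, fluorescent primer extension and capillary electrophoresis, with DMSO as baseline.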
# [4] = read-out: Intercellular Adhesion Molecule 1 (ICAM1), ICAM1 (gene 3383); assay: BSK_3C_ICAM1: BioMAP Diversity Plus: 3C Assay for Intercellular Adhesion Molecule 1 (ICAM1) Biomarker Activity (AID 2283003; active = hit-call score of the fitted dose curve at least 0.9, where 1 is the maximum; inactive = score below 0.9); settings: primary human endothelial cells (HUVEC); actives raise or lower the signal
# Summary of the method: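 Primary human umbilical vein endothelial cells in the BioMAP 3C system were exposed to chemicals for 24 h, then ICAM-1 was quantified by ELISA. Activity was fitted bidirectionally against the DMSO negative control baseline.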
# [5] = target: human Retinoic Acid Receptor beta (RARb), RARB (gene 5915) (UniProt P10826); assay: ATG_RARb_TRANS: Attagene TRANS-FACTORIAL HepG2 Assay for human Retinoic Acid Receptor beta (AID 2283004)
# Summary of the method: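 HepG2 cells transiently transfected with multiplexed GAL4-UAS reporter units expressing chimeric NR–Gal4 fusions; 24 h compound exposure. Reporter mRNA quantified by RT-PCR, 6-FAM labelling, HpaI digestion and capillary electrophoresis; gain-of-signal fitted against DMSO baseline.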
# [6] = target: Retinoic acid receptor alpha (Homo sapiens) (UniProt P10276); assay: ATG_RARa_TRANS: Attagene TRANS-FACTORIAL HepG2 Assay for human Retinoic Acid Receptor alpha (RARa) (AID 2283005)
# Summary of the method: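 Reporter transcripts, measured by RT-PCR with fluorescent labeling and capillary electrophoresis after 24 h dosing, reflect activity of an exogenous human RARa–GAL4 fusion in transiently transfected HepG2. Fitted for increase relative to DMSO.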
# [7] = BSK_3C_Proliferation: Cell Proliferation Assessment in the BioMAP Diversity Plus: 3C Assay (AID 2283006; active = hit-call score of the fitted dose curve at least 0.9, where 1 is the maximum; inactive = score below 0.9;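 for AC50: potency may reflect either rise or fall in cell number versus DMSO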); settings: primary human endothelial cells (HUVEC)
# Summary of the method: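 Human umbilical vein endothelial cells were grown sub-confluent and exposed to chemical for 48 h, then fixed with 10% TCA and stained with 0.1% sulforhodamine B; absorbance at 560 nm gave relative cell number, fitted bidirectionally against DMSO baseline.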
# [8] = target: Peroxisome proliferator-activated receptor gamma (Homo sapiens) (UniProt P37231); assay: ATG_PPARg_TRANS: Attagene TRANS-FACTORIAL HepG2 Assay for human Peroxisome Proliferator-activated Receptor-gamma (PPARg) (AID 2283007)
# Summary of the method: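 Twenty-four hours after chemical dosing of transiently transfected HepG2 cells, isolated RNA was converted to cDNA, reporter sequences amplified and 6-FAM-labelled, then HpaI-digested and analysed by capillary electrophoresis. Signal increase against DMSO was fitted.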
# [9] = target: Nuclear receptor subfamily 1 group I member 2 (Homo sapiens) (UniProt O75469); assay: ATG_PXR_TRANS: Attagene TRANS-FACTORIAL HepG2 Assay for human Pregnane X Receptor (PXR) (AID 2283008)
# Summary of the method: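 Fluorescence intensity of FAM-labelled, HpaI-digested reporter amplicons, separated by capillary electrophoresis, quantifies induction. HepG2 cells with PXR-Gal4 trans-reporter system were exposed 24 h; DMSO defines baseline.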
# [10] = target: human Retinoic Acid Receptor gamma (RARg), RARG (gene 5916) (UniProt P13631); assay: ATG_RARg_TRANS: Attagene TRANS-FACTORIAL HepG2 Assay for human Retinoic Acid Receptor gamma (RARg) (AID 2283009)
# Summary of the method: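 HepG2 cells transiently transfected with multiplexed reporter units expressing chimeric RARg-GAL4 and GAL4-UAS-driven reporters; 24 h compound exposure. Reporter mRNA quantified by RT-PCR with fluorescent labelling and capillary electrophoresis; gain-of-signal fitted relative to DMSO baseline.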
# [11] = target: human RAR-related Orphan Receptor gamma (RORg), RORC (gene 6097) (UniProt P51449); assay: ATG_RORg_TRANS: Attagene TRANS-FACTORIAL HepG2 Assay for human RAR-related Orphan Receptor gamma (RORg) (AID 2283011)
# Summary of the method: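 Readout: reporter transcript induction (RT-PCR, fluorescent primer extension, capillary electrophoresis) after 24 h compound exposure of transiently transfected HepG2 cells carrying a RORg-Gal4 chimera and GAL4-UAS reporters; DMSO served as baseline, with increasing signal fitted.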
# [12] = target: human Retinoid X Receptor beta (RXRb), RXRB (gene 6257) (UniProt P28702); assay: ATG_RXRb_TRANS: Attagene TRANS-FACTORIAL HepG2 Assay for human Retinoid X Receptor beta (RXRb) (AID 2283013)
# Summary of the method: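 HepG2 cells transiently transfected with multiplexed reporter units driven by GAL4-UAS and exogenous chimeric NR-Gal4 proteins; treated 24 h. Reporter mRNA measured by RT-PCR, 6-FAM labelling and capillary electrophoresis; gain-of-signal fitted versus DMSO baseline.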
# [13] = target: human Thyroid Receptor alpha (THRa1), THRA (gene 7067) (UniProt P10827); assay: ATG_THRa1_TRANS: Attagene TRANS-FACTORIAL HepG2 Assay for human Thyroid Receptor alpha (THRa1) (AID 2283014)
# Summary of the method: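 HepG2 cells transiently transfected with multiplexed GAL4-UAS reporter units for exogenous chimeric THRa1-Gal4; reporter mRNA measured 24 h after dosing by RT-PCR, 6-FAM labelling, HpaI digestion and capillary electrophoresis. Gain-of-signal fitted versus DMSO baseline.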
# [14] = read-out: E-selectin (Homo sapiens) (UniProt P16581); assay: BSK_3C_Eselectin: BioMAP Diversity Plus: 3C Assay for Eselectin Biomarker Activity (AID 2283015; active = hit-call score of the fitted dose curve at least 0.9, where 1 is the maximum; inactive = score below 0.9;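 for outcome: cell surface E-selectin protein quantified by ELISA 24 h after dosing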); settings: primary human endothelial cells (HUVEC); actives raise or lower the signal
# Summary of the method: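 Primary human umbilical vein endothelial cells (3C system) were dosed with chemical and cell-surface E-selectin measured by ELISA 24 h later. Bidirectional curve fitting used DMSO as negative control and baseline.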
# [15] = read-out: Interleukin-1 alpha (IL1a), IL1A (gene 3552); assay: BSK_BE3C_IL1a: BioMAP Diversity Plus: BE3C Assay for Interleukin-1 alpha (IL1a) Biomarker Activity (AID 2283016; active = hit-call score of the fitted dose curve at least 0.9, where 1 is the maximum; inactive = score below 0.9); settings: primary human bronchial epithelial cells; actives raise or lower the signal
# Summary of the method: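 Human primary bronchial epithelial cells (BE3C system) were dosed with compound and IL-1a measured by ELISA 24 h later. Activity was fitted bidirectionally against DMSO baseline; cytotoxicity was tracked in parallel cultures by SRB total-protein staining.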
# [16] = read-out: Monocyte Chemoattractant Protein-1 (MCP1), CCL2 (gene 6347); assay: BSK_3C_MCP1: BioMAP Diversity Plus: 3C Assay for Monocyte Chemoattractant Protein-1 (MCP1) Biomarker Activity (AID 2283017; active = hit-call score of the fitted dose curve at least 0.9, where 1 is the maximum; inactive = score below 0.9); settings: primary human endothelial cells (HUVEC); actives raise or lower the signal
# Summary of the method: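 Primary human umbilical vein endothelial cells (3C system) were exposed to test chemical for 24 h, after which MCP-1 was quantified by ELISA. Activity was fitted bidirectionally against DMSO as negative control and baseline.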
# [17] = read-out: Monocyte Chemoattractant Protein-1 (MCP1), CCL2 (gene 6347); assay: BSK_4H_MCP1: BioMAP Diversity Plus: 4H Assay for Monocyte Chemoattractant Protein-1 (MCP1) Biomarker Activity (AID 2283018; active = hit-call score of the fitted dose curve at least 0.9, where 1 is the maximum; inactive = score below 0.9); settings: primary human endothelial cells (HUVEC); actives raise or lower the signal
# Summary of the method: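 Human umbilical vein endothelial cells (4H system) dosed with chemical; MCP-1 measured by ELISA 24 h after dosing. Bidirectional curve fitting against DMSO negative control as baseline; parallel SRB total-protein staining tracks overt cytotoxicity.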
# [18] = target: human Peroxisome Proliferator-activated Receptor delta (PPARd), PPARD (gene 5467) (UniProt Q03181); assay: ATG_PPARd_TRANS: Attagene TRANS-FACTORIAL HepG2 Assay for human Peroxisome Proliferator-activated Receptor delta (PPARd) (AID 2283002)
# Summary of the method: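 Read-out is induced reporter mRNA, quantified by RT-PCR with fluorescent labelling and capillary electrophoresis after 24 h dosing. Cells are HepG2 transiently carrying multiple GAL4-UAS reporter units driven by exogenous NR-GAL4 chimeras; DMSO serves as baseline.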
# [19] = target: human RAR-related Orphan Receptor beta (RORb), RORB (gene 6096) (UniProt Q92753); assay: ATG_RORb_TRANS: Attagene TRANS-FACTORIAL HepG2 Assay for human RAR-related Orphan Receptor beta (RORb) (AID 2283010)
# Summary of the method: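 HepG2 cells were transiently transfected with multiplexed GAL4-UAS reporter units expressing chimeric nuclear receptor–GAL4 proteins, then dosed for 24 h. Reporter mRNA was quantified by RT-PCR with fluorescent labelling and capillary electrophoresis; gain of signal was fitted relative to DMSO.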
# [20] = target: Retinoic acid receptor RXR-alpha (Homo sapiens) (UniProt P19793); assay: ATG_RXRa_TRANS: Attagene TRANS-FACTORIAL HepG2 Assay for human Retinoid X Receptor alpha (RXRa) (AID 2283012)
# Summary of the method: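 HepG2 cells transiently transfected with multiplexed GAL4-UAS reporter units and chimeric NR-GAL4 fusions, dosed 24 h. Reporter mRNA measured by RT-PCR, FAM labelling, HpaI digestion and capillary electrophoresis; gain-of-signal fitted relative to DMSO baseline.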
# Chain of human Retinoid X Receptor beta (RXRb), RXRB (gene 6257) (P28702 whole entry, looked up, the tested form may be a part): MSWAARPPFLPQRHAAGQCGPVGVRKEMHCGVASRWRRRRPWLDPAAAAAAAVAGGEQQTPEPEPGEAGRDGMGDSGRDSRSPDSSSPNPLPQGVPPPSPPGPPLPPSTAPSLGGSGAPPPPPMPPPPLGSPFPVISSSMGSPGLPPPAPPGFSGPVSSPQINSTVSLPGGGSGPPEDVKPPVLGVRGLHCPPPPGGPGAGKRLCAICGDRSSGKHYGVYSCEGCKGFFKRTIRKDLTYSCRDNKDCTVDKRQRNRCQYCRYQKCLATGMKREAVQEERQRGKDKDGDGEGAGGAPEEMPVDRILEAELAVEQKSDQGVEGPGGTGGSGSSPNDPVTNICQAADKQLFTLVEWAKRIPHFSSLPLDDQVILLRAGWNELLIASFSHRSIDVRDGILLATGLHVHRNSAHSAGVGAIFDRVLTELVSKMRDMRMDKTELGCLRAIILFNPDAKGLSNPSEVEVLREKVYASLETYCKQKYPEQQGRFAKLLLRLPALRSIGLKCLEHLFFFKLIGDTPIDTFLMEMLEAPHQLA
# Chain of E-selectin (Homo sapiens) (P16581 whole entry, looked up): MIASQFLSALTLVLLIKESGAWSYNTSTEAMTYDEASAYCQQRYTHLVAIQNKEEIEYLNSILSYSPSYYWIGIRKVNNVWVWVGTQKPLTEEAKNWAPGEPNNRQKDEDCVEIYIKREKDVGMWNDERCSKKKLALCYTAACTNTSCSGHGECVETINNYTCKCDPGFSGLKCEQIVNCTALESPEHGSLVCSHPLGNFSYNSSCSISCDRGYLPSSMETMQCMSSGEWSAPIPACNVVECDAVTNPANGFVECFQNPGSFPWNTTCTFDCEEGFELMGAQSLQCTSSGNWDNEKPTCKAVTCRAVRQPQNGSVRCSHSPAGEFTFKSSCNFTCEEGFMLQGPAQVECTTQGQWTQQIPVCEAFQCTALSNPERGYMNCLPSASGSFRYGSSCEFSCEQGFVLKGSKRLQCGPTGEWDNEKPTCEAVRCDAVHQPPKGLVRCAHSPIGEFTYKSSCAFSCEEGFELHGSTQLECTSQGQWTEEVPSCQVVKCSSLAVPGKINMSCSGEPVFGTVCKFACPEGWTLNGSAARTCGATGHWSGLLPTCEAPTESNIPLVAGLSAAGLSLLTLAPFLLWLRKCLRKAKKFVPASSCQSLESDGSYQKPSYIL
# Chain of Nuclear receptor subfamily 1 group I member 2 (Homo sapiens) (O75469 whole entry, looked up, the tested form may be a part): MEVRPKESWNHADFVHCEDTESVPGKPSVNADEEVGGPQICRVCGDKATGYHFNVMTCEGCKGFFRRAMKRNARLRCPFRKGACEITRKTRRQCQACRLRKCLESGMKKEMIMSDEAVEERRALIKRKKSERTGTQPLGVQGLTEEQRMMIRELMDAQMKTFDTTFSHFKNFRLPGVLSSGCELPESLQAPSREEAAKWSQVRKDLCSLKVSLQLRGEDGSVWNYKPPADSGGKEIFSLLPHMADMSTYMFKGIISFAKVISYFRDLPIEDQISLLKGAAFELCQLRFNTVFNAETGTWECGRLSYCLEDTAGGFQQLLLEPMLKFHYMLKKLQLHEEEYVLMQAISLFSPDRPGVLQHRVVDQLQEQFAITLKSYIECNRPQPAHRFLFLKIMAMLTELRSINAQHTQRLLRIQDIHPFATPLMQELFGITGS
# Chain of human Peroxisome Proliferator-activated Receptor delta (PPARd), PPARD (gene 5467) (Q03181 whole entry, looked up, the tested form may be a part): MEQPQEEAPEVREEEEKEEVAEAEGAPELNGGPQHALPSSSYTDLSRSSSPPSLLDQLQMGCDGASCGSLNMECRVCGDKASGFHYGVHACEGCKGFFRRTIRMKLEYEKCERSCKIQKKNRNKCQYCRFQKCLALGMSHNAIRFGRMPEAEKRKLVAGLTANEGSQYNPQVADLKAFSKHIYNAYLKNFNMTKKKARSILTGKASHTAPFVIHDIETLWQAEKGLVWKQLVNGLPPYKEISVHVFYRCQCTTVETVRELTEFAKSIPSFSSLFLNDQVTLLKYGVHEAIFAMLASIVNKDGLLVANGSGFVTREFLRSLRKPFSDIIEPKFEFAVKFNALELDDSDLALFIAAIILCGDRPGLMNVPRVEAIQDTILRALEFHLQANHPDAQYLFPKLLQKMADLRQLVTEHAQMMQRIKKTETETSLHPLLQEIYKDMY
# Chain of human Peroxisome Proliferator-activated Receptor alpha (PPARa), PPARA (gene 5465) (Q07869 whole entry, looked up, the tested form may be a part): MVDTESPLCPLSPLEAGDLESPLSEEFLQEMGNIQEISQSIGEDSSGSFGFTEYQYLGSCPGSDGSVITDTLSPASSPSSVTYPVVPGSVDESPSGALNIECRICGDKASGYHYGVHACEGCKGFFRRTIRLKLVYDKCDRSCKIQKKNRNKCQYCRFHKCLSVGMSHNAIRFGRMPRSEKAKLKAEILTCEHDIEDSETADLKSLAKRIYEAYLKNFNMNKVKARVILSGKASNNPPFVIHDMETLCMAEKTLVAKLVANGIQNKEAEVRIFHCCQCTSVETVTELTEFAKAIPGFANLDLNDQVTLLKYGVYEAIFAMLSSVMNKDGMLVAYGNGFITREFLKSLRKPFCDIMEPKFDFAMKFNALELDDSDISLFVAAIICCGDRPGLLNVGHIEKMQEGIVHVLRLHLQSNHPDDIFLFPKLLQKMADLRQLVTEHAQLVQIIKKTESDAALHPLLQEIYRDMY
# Chain of human Retinoic Acid Receptor gamma (RARg), RARG (gene 5916) (P13631 whole entry, looked up, the tested form may be a part): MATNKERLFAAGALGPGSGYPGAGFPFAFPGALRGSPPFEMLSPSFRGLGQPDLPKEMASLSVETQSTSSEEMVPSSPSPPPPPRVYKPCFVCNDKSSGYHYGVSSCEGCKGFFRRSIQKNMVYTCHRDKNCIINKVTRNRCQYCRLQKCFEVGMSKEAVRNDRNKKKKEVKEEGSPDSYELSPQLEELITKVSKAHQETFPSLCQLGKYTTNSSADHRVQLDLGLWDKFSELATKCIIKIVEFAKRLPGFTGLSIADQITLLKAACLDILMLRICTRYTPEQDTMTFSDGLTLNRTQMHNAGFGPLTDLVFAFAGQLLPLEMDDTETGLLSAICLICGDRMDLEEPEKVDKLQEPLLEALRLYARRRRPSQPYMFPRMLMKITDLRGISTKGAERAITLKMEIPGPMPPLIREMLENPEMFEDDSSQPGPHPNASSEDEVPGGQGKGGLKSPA
# Chain of Peroxisome proliferator-activated receptor gamma (Homo sapiens) (P37231 whole entry, looked up): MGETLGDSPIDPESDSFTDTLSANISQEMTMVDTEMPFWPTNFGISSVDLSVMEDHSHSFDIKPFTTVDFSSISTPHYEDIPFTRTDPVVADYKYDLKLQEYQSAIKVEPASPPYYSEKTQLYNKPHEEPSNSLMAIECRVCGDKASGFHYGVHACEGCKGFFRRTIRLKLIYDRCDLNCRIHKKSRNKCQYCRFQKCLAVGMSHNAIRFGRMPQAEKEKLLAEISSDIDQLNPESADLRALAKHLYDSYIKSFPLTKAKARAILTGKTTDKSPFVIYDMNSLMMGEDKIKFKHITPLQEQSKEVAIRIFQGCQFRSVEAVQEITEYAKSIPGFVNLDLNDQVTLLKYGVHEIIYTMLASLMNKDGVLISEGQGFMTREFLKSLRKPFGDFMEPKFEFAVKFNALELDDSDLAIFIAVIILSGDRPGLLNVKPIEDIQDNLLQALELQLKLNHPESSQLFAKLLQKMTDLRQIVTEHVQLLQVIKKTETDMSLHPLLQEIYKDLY
# Chain of human Thyroid Receptor alpha (THRa1), THRA (gene 7067) (P10827 whole entry, looked up, the tested form may be a part): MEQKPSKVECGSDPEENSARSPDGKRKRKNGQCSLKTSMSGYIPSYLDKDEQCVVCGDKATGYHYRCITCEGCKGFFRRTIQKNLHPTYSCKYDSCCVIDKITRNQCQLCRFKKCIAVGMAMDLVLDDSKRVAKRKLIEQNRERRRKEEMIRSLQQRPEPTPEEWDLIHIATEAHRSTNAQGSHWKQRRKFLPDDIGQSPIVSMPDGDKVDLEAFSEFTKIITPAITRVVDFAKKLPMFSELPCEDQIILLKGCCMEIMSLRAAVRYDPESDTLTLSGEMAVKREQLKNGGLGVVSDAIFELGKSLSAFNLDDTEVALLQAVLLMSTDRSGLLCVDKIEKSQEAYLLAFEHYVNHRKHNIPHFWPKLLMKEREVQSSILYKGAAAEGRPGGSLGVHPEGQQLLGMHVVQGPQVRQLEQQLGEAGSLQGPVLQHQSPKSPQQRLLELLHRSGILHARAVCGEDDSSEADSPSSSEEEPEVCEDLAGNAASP
# Chain of Retinoic acid receptor alpha (Homo sapiens) (P10276 whole entry, looked up, the tested form may be a part): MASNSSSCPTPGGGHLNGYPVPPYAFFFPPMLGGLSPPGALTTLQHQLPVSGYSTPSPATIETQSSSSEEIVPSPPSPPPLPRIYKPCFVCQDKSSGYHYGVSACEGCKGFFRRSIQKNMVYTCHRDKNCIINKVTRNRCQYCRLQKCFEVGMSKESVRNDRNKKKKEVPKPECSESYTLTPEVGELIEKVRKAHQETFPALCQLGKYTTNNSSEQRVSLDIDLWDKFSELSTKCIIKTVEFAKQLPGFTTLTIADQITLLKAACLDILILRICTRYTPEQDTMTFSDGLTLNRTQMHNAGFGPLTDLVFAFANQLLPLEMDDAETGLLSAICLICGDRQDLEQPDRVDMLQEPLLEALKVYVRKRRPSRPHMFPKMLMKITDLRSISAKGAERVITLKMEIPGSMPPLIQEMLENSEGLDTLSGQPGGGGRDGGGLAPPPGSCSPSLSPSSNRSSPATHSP
# Chain of human Retinoic Acid Receptor beta (RARb), RARB (gene 5915) (P10826 whole entry, looked up, the tested form may be a part): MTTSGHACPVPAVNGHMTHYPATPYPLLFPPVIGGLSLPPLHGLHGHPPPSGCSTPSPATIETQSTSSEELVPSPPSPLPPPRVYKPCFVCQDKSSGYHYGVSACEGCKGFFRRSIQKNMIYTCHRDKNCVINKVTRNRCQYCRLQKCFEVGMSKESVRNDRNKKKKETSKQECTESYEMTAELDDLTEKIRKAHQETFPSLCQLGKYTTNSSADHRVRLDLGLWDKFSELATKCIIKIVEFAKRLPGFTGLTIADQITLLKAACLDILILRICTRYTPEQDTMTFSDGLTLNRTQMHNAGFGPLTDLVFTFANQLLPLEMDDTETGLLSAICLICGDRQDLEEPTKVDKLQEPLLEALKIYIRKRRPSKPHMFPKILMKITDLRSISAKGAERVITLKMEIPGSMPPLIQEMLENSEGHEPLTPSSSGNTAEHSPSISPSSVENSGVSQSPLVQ
compound,measurement,setting,value
Cc1cc(-c2ccc(N)c(C)c2)ccc1N,outcome,[1],inactive
same,outcome,[2],inactive
same,outcome,[3],inactive
same,outcome,[4],inactive
same,outcome,[5],inactive
same,outcome,[6],inactive
same,outcome,[7],inactive
same,AC50,[8],100 µM (active)
same,outcome,[8],inactive
same,outcome,[9],inactive
same,outcome,[10],inactive
same,outcome,[11],inactive
same,outcome,[12],inactive
same,outcome,[13],inactive
same,outcome,[14],inactive
same,outcome,[15],inactive
same,outcome,[16],inactive
same,outcome,[17],inactive
CCCCCCOC(=O)c1ccccc1C(=O)OCCCCCC,outcome,[1],inactive
same,outcome,[2],inactive
same,outcome,[3],inactive
same,outcome,[18],inactive
same,outcome,[4],inactive
same,AC50,[7],14.6 µM (active)
same,AC50,[8],12.9 µM (active)
same,AC50,[9],4.17 µM (active)
same,outcome,[12],inactive
same,outcome,[14],inactive
same,outcome,[15],inactive
same,AC50,[16],29.1 µM (active)
same,outcome,[17],inactive
O=C(O)C(F)(F)C(F)(F)C(F)(F)C(F)(F)C(F)(F)F,outcome,[1],inactive
same,outcome,[2],inactive
same,AC50,[3],36.7 µM (active) and 70.9 µM (active)
same,outcome,[18],inactive
same,outcome,[4],inactive
same,outcome,[6],inactive
same,outcome,[7],inactive
same,outcome,[8],inactive
same,outcome,[9],inactive
same,outcome,[12],inactive
same,outcome,[14],inactive
same,outcome,[15],inactive
same,outcome,[16],inactive
same,outcome,[17],inactive
CCCCCCCCCc1ccc(O)cc1,AC50,[1],13.8 µM (active)
same,AC50,[2],15.2 µM (active)
same,AC50,[3],33.4 µM (active) and 21.6 µM (active) and 16.9 µM (active)
same,AC50,[18],25.5 µM (active) and 33.4 µM (active)
same,outcome,[18],inactive
same,AC50,[4],15.4 µM (active)
same,outcome,[5],inactive
same,outcome,[6],inactive
same,AC50,[7],11.2 µM (active)
same,AC50,[8],33.4 µM (active) and 25.1 µM (active) and 9.23 µM (active)
same,AC50,[9],21.2 µM (active)
same,outcome,[9],inactive
same,outcome,[10],inactive
same,outcome,[19],inactive
same,outcome,[20],inactive
same,outcome,[13],inactive
same,AC50,[14],14.3 µM (active)
same,AC50,[15],17.3 µM (active)
same,AC50,[16],14.6 µM (active)
same,AC50,[17],12.3 µM (active)
O=C(NC(=O)c1c(F)cccc1F)Nc1cc(Cl)c(OC(F)(F)C(F)F)c(Cl)c1,outcome,[1],inactive
same,outcome,[2],inactive
same,outcome,[3],inactive
same,outcome,[18],inactive
same,outcome,[4],inactive
same,outcome,[6],inactive
same,outcome,[7],inactive
same,outcome,[8],inactive
same,outcome,[9],inactive
same,outcome,[10],inactive
same,outcome,[12],inactive
same,outcome,[13],inactive
same,outcome,[14],inactive
same,outcome,[15],inactive
same,outcome,[16],inactive
same,outcome,[17],inactive
Clc1ccc(C(c2ccccc2Cl)C(Cl)(Cl)Cl)cc1 (configuration not stated),AC50,[1],21 µM (active)
same,AC50,[2],20.3 µM (active)
same,outcome,[3],inactive
same,outcome,[18],inactive
same,AC50,[4],21.7 µM (active)
same,AC50,[7],7.61 µM (active)
same,outcome,[8],inactive
same,AC50,[9],3.39 µM (active) and 2.82 µM (active) and 3.97 µM (active)
same,outcome,[9],inactive
same,outcome,[10],inactive
same,outcome,[19],inactive
same,outcome,[13],inactive
same,AC50,[14],17.1 µM (active)
same,outcome,[15],inactive
same,AC50,[16],11.4 µM (active)
same,AC50,[17],9.7 µM (active)
